In the supplement of paper PMC9950053:
Counter-ions that a name gives are not always drawn.

These compounds were tested on Danio rerio larvae (5 dpf) (assay: excitability (activity period 17 minus period 16, 1-s interval sound) minus DMSO control (percentage points); higher = more acoustic excitability than DMSO larvae). Details: 10 µM; exposure time: 3 h pre-incubation + 3 h imaging.
In short: (§1)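 Behavioural measures are expressed in percentage points as the treated group mean minus the control group mean. Groups held 48 larvae and the control held 844. Wild-type zebrafish larvae at 5 dpf received compounds at 10 µM final for 3 h before imaging and throughout 3 h of imaging at 28.5 °C, with frames every 6 s tracked by Z-LaP Tracker. Detections with probability below 0.5 and larvae moving less than 1% of the time were excluded.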

SMILES	excitability
C=C1[C@H](CO)[C@@H](O)C[C@@H]1n1cnc2c(=O)[nH]c(N)nc21 [Entecavir]	-0.589
COCCCOc1cc(C[C@@H](C[C@H](N)[C@@H](O)C[C@H](C(=O)NCC(C)(C)C(N)=O)C(C)C)C(C)C)ccc1OC [Aliskiren hemifumarate]	12.7
CC(C)(C)NC(=O)[C@@H]1C[C@@H]2CCCC[C@@H]2CN1C[C@@H](O)[C@H](Cc1ccccc1)NC(=O)[C@H](CC(N)=O)NC(=O)c1ccc2ccccc2n1 [Saquinavir mesylate]	7.09
CC(=O)O[C@]1(C(C)=O)CC[C@H]2[C@@H]3C=C(C)C4=CC(=O)CC[C@]4(C)[C@H]3CC[C@@]21C [Megestrol Acetate]	12.4
C#C[C@]1(O)CC[C@H]2[C@@H]3CCC4=CC(=O)CC[C@@H]4[C@H]3CC[C@@]21CC [Levonorgestrel]	3.64

These compounds were tested on Danio rerio larvae (5 dpf) (assay: combined upward orientation toward moving lines (periods 7-14) minus DMSO control (percentage points); higher = more orientation with moving lines than DMSO larvae). Details: 10 µM; exposure time: 3 h pre-incubation + 3 h imaging.
In short: as §1

SMILES	combined upward orientation toward moving lines
CCN(Cc1ccncc1)C(=O)C(CO)c1ccccc1 (stereo unspecified) [Tropicamide]	3.89
CN1CC(=O)N2[C@H](c3ccc4c(c3)OCO4)c3[nH]c4ccccc4c3C[C@@H]2C1=O [Tadalafil]	-7.35
COc1cc2ncnc(Nc3ccc(F)c(Cl)c3)c2cc1OCCCN1CCOCC1 [Iressa]	-7.88
C[C@H](Cc1cc2c(c(C(N)=O)c1)N(CCCO)CC2)NCCOc1ccccc1OCC(F)(F)F [Silodosin]	-4.66
CN(C)CC/C=C1/c2ccccc2COc2ccc(CC(=O)O)cc21 [Olopatadine hydrochloride]	-3.54
C[C@]12CC[C@@H]3c4ccc(O)cc4C[C@@H](CCCCCCCCC[S+]([O-])CCCC(F)(F)C(F)(F)F)[C@H]3[C@@H]1CC[C@@H]2O (stereo partly specified)	0.781
Nc1nc(Cl)nc2c1ncn2[C@@H]1O[C@H](CO)[C@@H](O)[C@@H]1F [Clofarabine]	-4.29
CN1CC[C@@H](NC(=O)Nc2ccc(C#N)cc2)C[C@@H]1c1nc2ccccc2[nH]1	4.61
COCCCOc1cc(C[C@@H](C[C@H](N)[C@@H](O)C[C@H](C(=O)NCC(C)(C)C(N)=O)C(C)C)C(C)C)ccc1OC [Aliskiren hemifumarate]	-2.45
COC(=O)C1=C(C)NC(C)=C(C(=O)OC(C)C)C1c1cccc2nonc12 (stereo unspecified) [Isradipine]	-3.59
CC(C)(C)NC(=O)[C@@H]1C[C@@H]2CCCC[C@@H]2CN1C[C@@H](O)[C@H](Cc1ccccc1)NC(=O)[C@H](CC(N)=O)NC(=O)c1ccc2ccccc2n1 [Saquinavir mesylate]	-6.24
Nc1nc(NC2CC2)c2ncn([C@H]3C=C[C@@H](CO)C3)c2n1 [Abacavir hemisulfate]	-1.52
O=c1[nH]c(=O)n([C@H]2C[C@H](O)[C@@H](CO)O2)cc1C(F)(F)F [Trifluorothymidine]	-3.41
O=C(O[C@@H]1C[C@@H]2C[C@H]3C[C@H](C1)N2CC3=O)c1c[nH]c2ccccc12 [Dolasetron mesylate]	-0.866
CO[C@H]1/C=C/O[C@@]2(C)Oc3c(C)c(O)c4c(O)c(c5c(nc6cc(C)ccn65)c4c3C2=O)NC(=O)/C(C)=C\C=C\[C@H](C)[C@H](O)[C@@H](C)[C@@H](O)[C@@H](C)[C@H](OC(C)=O)[C@@H]1C [Rifaximin]	-3.95
CC(C)[C@H]1CC[C@H](C(=O)N[C@H](Cc2ccccc2)C(=O)O)CC1 [Nateglinide]	-0.86
Nc1ccn([C@@H]2O[C@H](CO)[C@@H](O)C2(F)F)c(=O)n1 [Gemcitabine hydrochloride]	5.82
C#C[C@]1(O)CC[C@H]2[C@@H]3CCC4=CC(=O)CC[C@@H]4[C@H]3CC[C@@]21CC [Levonorgestrel]	5.76

These compounds were tested on Danio rerio larvae (5 dpf) (assay: habituation (activity change first vs second 5 min of 1-s interval sound, period 17) minus DMSO control (percentage points); higher = larger habituation measure than DMSO larvae). Details: 10 µM; exposure time: 3 h pre-incubation + 3 h imaging.
In short: as §1

SMILES	habituation
CCN(Cc1ccncc1)C(=O)C(CO)c1ccccc1 (stereo unspecified) [Tropicamide]	2.39
COc1cc2ncnc(Nc3ccc(F)c(Cl)c3)c2cc1OCCCN1CCOCC1 [Iressa]	1.15
C[C@]12CC[C@@H]3c4ccc(O)cc4C[C@@H](CCCCCCCCC[S+]([O-])CCCC(F)(F)C(F)(F)F)[C@H]3[C@@H]1CC[C@@H]2O (stereo partly specified)	-2.02
CO[C@H]1/C=C/O[C@@]2(C)Oc3c(C)c(O)c4c(O)c(c5c(nc6cc(C)ccn65)c4c3C2=O)NC(=O)/C(C)=C\C=C\[C@H](C)[C@H](O)[C@@H](C)[C@@H](O)[C@@H](C)[C@H](OC(C)=O)[C@@H]1C [Rifaximin]	-3.24
CC(C)[C@H]1CC[C@H](C(=O)N[C@H](Cc2ccccc2)C(=O)O)CC1 [Nateglinide]	-2.04
O=C(O)c1cc(/N=N/c2ccc(S(=O)(=O)Nc3ccccn3)cc2)ccc1O [Sulfasalazine]	1.27
C#C[C@]1(O)CC[C@H]2[C@@H]3CCC4=CC(=O)CC[C@@H]4[C@H]3CC[C@@]21CC [Levonorgestrel]	-7.5

Each compound was assayed on Danio rerio larvae (5 dpf) (assay: combined optomotor response (time in upper well half, down vs up moving lines, periods 7-14) minus DMSO control (percentage points); higher = stronger optomotor response than DMSO larvae). Details: 10 µM; exposure time: 3 h pre-incubation + 3 h imaging.

SMILES	combined optomotor response
C=C1[C@H](CO)[C@@H](O)C[C@@H]1n1cnc2c(=O)[nH]c(N)nc21 [Entecavir]	3.44
CCN(Cc1ccncc1)C(=O)C(CO)c1ccccc1 (stereo unspecified) [Tropicamide]	0.19
CN1CC(=O)N2[C@H](c3ccc4c(c3)OCO4)c3[nH]c4ccccc4c3C[C@@H]2C1=O [Tadalafil]	-1.2
COc1cc2ncnc(Nc3ccc(F)c(Cl)c3)c2cc1OCCCN1CCOCC1 [Iressa]	5.72
C[C@H](Cc1cc2c(c(C(N)=O)c1)N(CCCO)CC2)NCCOc1ccccc1OCC(F)(F)F [Silodosin]	9.04
CC(C)Nc1cccnc1N1CCN(C(=O)c2cc3cc(NS(C)(=O)=O)ccc3[nH]2)CC1 [Delavirdine mesylate]	-0.694
CN(C)CC/C=C1/c2ccccc2COc2ccc(CC(=O)O)cc21 [Olopatadine hydrochloride]	8.84
C[C@]12CC[C@@H]3c4ccc(O)cc4C[C@@H](CCCCCCCCC[S+]([O-])CCCC(F)(F)C(F)(F)F)[C@H]3[C@@H]1CC[C@@H]2O (stereo partly specified)	2.46
Nc1nc(Cl)nc2c1ncn2[C@@H]1O[C@H](CO)[C@@H](O)[C@@H]1F [Clofarabine]	4.66
CC(C)N(CCCCOCC(=O)NS(C)(=O)=O)c1cnc(-c2ccccc2)c(-c2ccccc2)n1 [Selexipag]	4.06
COc1ccccc1OCCNCC(O)COc1cccc2[nH]c3ccccc3c12 (stereo unspecified) [Carvedilol]	-1.8
CN1CC[C@@H](NC(=O)Nc2ccc(C#N)cc2)C[C@@H]1c1nc2ccccc2[nH]1	-1.72
COCCCOc1cc(C[C@@H](C[C@H](N)[C@@H](O)C[C@H](C(=O)NCC(C)(C)C(N)=O)C(C)C)C(C)C)ccc1OC [Aliskiren hemifumarate]	1.73
COC(=O)C1=C(C)NC(C)=C(C(=O)OC(C)C)C1c1cccc2nonc12 (stereo unspecified) [Isradipine]	-14.7
Cc1cccc(CN2CCN(C(c3ccccc3)c3ccc(Cl)cc3)CC2)c1 (stereo unspecified) [Meclizine dihydrochloride]	-13.9
C[C@H]1C[C@@H]2[C@H]([C@@H](O)C[C@@]3(C)[C@H]2CC[C@]3(O)C(=O)CO)[C@@]2(C)C=CC(=O)C=C12 [Methylprednisolone]	8.85

SMILES	combined optomotor response
OC(CNCC(O)C1CCc2cc(F)ccc2O1)C1CCc2cc(F)ccc2O1 (stereo unspecified) [Nebivolol hydrochloride]	-9.95
CC(C)(C)NC(=O)[C@@H]1C[C@@H]2CCCC[C@@H]2CN1C[C@@H](O)[C@H](Cc1ccccc1)NC(=O)[C@H](CC(N)=O)NC(=O)c1ccc2ccccc2n1 [Saquinavir mesylate]	-2.96
CC(C)C(=O)Nc1ccc([N+](=O)[O-])c(C(F)(F)F)c1 [Flutamide]	-12.4
Nc1nc(NC2CC2)c2ncn([C@H]3C=C[C@@H](CO)C3)c2n1 [Abacavir hemisulfate]	4.25
O=c1[nH]c(=O)n([C@H]2C[C@H](O)[C@@H](CO)O2)cc1C(F)(F)F [Trifluorothymidine]	5.31
O=C(O[C@@H]1C[C@@H]2C[C@H]3C[C@H](C1)N2CC3=O)c1c[nH]c2ccccc12 [Dolasetron mesylate]	-2.11
C[C@@H](O[C@H]1OCCN(Cc2n[nH]c(=O)[nH]2)[C@H]1c1ccc(F)cc1)c1cc(C(F)(F)F)cc(C(F)(F)F)c1 [Aprepitant]	4.63
CC1(C)O[C@@H]2[C@@H](CO[C@@]3(COS(N)(=O)=O)OC(C)(C)O[C@@H]23)O1 [Topiramate]	-3.96
CO[C@H]1/C=C/O[C@@]2(C)Oc3c(C)c(O)c4c(O)c(c5c(nc6cc(C)ccn65)c4c3C2=O)NC(=O)/C(C)=C\C=C\[C@H](C)[C@H](O)[C@@H](C)[C@@H](O)[C@@H](C)[C@H](OC(C)=O)[C@@H]1C [Rifaximin]	2.32
CC(C)[C@H]1CC[C@H](C(=O)N[C@H](Cc2ccccc2)C(=O)O)CC1 [Nateglinide]	3.95
CC(=O)O[C@]1(C(C)=O)CC[C@H]2[C@@H]3C=C(C)C4=CC(=O)CC[C@]4(C)[C@H]3CC[C@@]21C [Megestrol Acetate]	-8.35
O=C(O)c1cc(/N=N/c2ccc(S(=O)(=O)Nc3ccccn3)cc2)ccc1O [Sulfasalazine]	1.33
CC(C)(C(=O)c1cccnc1)c1cccnc1 [Metyrapone]	-5.86
Nc1ccn([C@@H]2O[C@H](CO)[C@@H](O)C2(F)F)c(=O)n1 [Gemcitabine hydrochloride]	1.86
C#C[C@]1(O)CC[C@H]2[C@@H]3CCC4=CC(=O)CC[C@@H]4[C@H]3CC[C@@]21CC [Levonorgestrel]	6.62
